Assay results taken from PubChem BioAssay AID651692 (Broad Institute, 2012).
Measured potencies and affinities stand elsewhere. Activity calls are given as the source filed them.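 How the source made its calls: active means fitted half-maximal concentration for loss of cell signal no higher than twice the top valid tested concentration; inconclusive means flat curve at 30 to 70% inhibition, or poor fit; inactive means flat within 30%, signal rise, or potency above limit.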

assay: cytotoxicity toward MDA-MB-231 breast cancer cells – cell-based, CellTiter-Glo luminescence, cherry-pick, cytotoxicity control for RAD54 inhibitor project, dose response (AID 651692); conditions: MDA-MB-231 viability, 24 h; series mostly up to 26 µM; activity change, negative = growth inhibition: at the top concentration;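 further: 0% = median of sample compound wells and -100% = staurosporine control wells; more negative values mean stronger loss of viable cell signal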

| Structure (SMILES) | activity change, negative = growth inhibition |
| --- | --- |
| c1ccc(CNc2c3ccccc3nc3ccccc23)cc1 | -21% (inactive) |
| Cn1nc(-c2ccccc2)cc1NS(=O)(=O)c1ccc(C#N)cc1 | 1.14% (inactive) |
| CCN1CCN(CCCNC(=O)c2cc3cc4ccc(OC)cc4nc3o2)CC1 | 7.08% (inactive) |
| NC1CCN(c2c(F)cc3c(=O)c(C(=O)O)cn(C4CC4)c3c2Cl)C1 (centres undefined) | 16% (inactive) |
| CN(C)CCNC(=O)c1cccc(-c2cnc3c(NC=O)cc(-c4ccc(C(=O)N5CCOCC5)cc4)cn23)c1 | -0.135% (inactive) |
| Cc1nc2ccccc2c2oc(C(=O)N3CCC(N4CCCCC4)CC3)cc12 | 5.89% (inactive) |
| Cc1ccc(-c2nc(NCCCO)c3ccccc3n2)cc1 | -3.38% (inactive) |
| COc1cccc2sc3cc(NCCCN4CCOCC4)ccc3c(=O)c12 | 6.52% (inactive) |
| COc1ccc(CCNc2c3ccccc3nc3ccccc23)cc1OC | -1.11% (inactive) |
| CCN(CC)CCCNC(=O)c1cc2c(=O)n(C)c3ccccc3c2n1C | -6.68% (inactive) |
| c1cc2c3c(cccc3c1)C(N1CCCCC1)=N2 | 4.52% (inactive) |
| COc1cc2c3c(cccc3c1)C(=O)N(CCN1CCCC1)C2=O | 16.7% (inactive) |
| CN(C)C(CNC(=O)CCCN1C(=O)c2cccc3cccc(c23)C1=O)c1ccccc1 (centres undefined) | 13.8% (inactive) |
| c1ccc(-c2nnc(SCc3nc4ccccc4[nH]3)o2)cc1 | 13.1% (inactive) |
| Cc1ccc2oc(=O)c3cc(C(=O)NCCCN4C(C)CCCC4C)sc3c2c1 (centres undefined) | 4.27% (inactive) |
| COc1cccc2sc3ccc(NCCC4CCCN4C)cc3c(=O)c12 (centres undefined) | -11.6% (inactive) |
| COc1ccc(N2C(=O)CSC23CCCCC3)cc1 | 4.78% (inactive) |
| COc1ccc(Cc2c(-c3ccc(OC)c(OC)c3)nc3c(C)cc(Br)cn23)c(C)c1 | 16.1% (inactive) |
| Cc1nc2ccccc2c2oc(C(=O)NCCN3CCCCC3C)cc12 (centres undefined) | 7.34% (inactive) |
| CCN(CC)CCCNC(=O)c1cc2c(=O)[nH]c3ccc(C)cc3c2s1 | 0.14% (inactive) |

| Structure (SMILES) | activity change, negative = growth inhibition |
| --- | --- |
| COc1ccc(-c2cc(NC=O)c3ncc(-c4cccc(C(=O)NCCN(C)C)c4)n3c2)cc1 | -4.06% (inactive) |
| CC1CCN(CCCNC(=O)c2cc3c(=O)n(C)c4ccccc4c3n2C)CC1 | -4.97% (inactive) |
| CCCCN(C)CCNC(=O)c1cc2c(-c3cccc(OC)c3)nn(C)c2s1 | -21.9% (inactive) |
| O=C(COc1ccc2c(c1)oc(=O)c1ccccc12)NCCCN1CCOCC1 | 4.58% (inactive) |
| O=S(=O)(c1ccc(-c2nnc(SCc3ccccc3)o2)cc1)N1CCCC1 | 0.546% (inactive) |
| O=C(NCCCN1CCOCC1)c1cnn2c(-c3ccccc3)cc(-c3ccccc3)nc12 | -10.7% (inactive) |
| CCn1c(=N)c(C(=O)NC)cc2c(=O)n3cccc(C)c3nc21 | -5.42% (inactive) |
| CCOc1cc2[nH]c(=O)n(Cc3ccc(C(=O)NCCCN4CCC(C)CC4)cc3)c(=O)c2cc1OCC | 8.84% (inactive) |
| Cc1c(-c2cc(Br)ccc2O)nc2cc3c(cc2c1C)OCO3 | 2.31% (inactive) |
| Cc1cccc(-c2nc(NCCCN(C)C)c3ccccc3n2)c1 | 3.89% (inactive) |
| Oc1cccc(Nc2c3ccccc3nc3ccccc23)c1 | -0.751% (inactive) |
| CN1CCN(c2nc(-c3cccc([N+](=O)[O-])c3)nc3ccccc23)CC1 | -12.8% (inactive) |
| CCN1CCN(c2cc(C)c3cc(NC(=S)N4CCCCC4)ccc3n2)CC1 | -12.2% (inactive) |
| CC(=O)Nc1cc(-c2cccc(C(=O)NCCN(C)C)c2)cn2c(-c3ccccc3)cnc12 | -4.39% (inactive) |
| Cc1cc(N2CCN(C)CC2)nc2ccc(NC(=S)NCCCN3CCc4ccccc4C3)cc12 | -2.84% (inactive) |
| CCN(CC)CCCNc1nc2cc(OC)c(OC)cc2c2nc(-c3ccccc3)nn12 | -12.7% (inactive) |
| Nc1c(C(=O)NCCN2CCOCC2)c2nc3ccccc3nc2n1-c1ccc2c(c1)OCO2 | -0.672% (inactive) |
| CN(C)c1cc(NC(=O)CNC(C)(C)C)c2ccccc2n1 | -2.81% (inactive) |
| CN1CCN(CCCNC(=O)c2cc3c(-c4ccc(Cl)cc4)nn(C)c3s2)CC1 | -4.78% (inactive) |
